From PubChem
The list is not random: actives were taken first. Their share in the collection is about 10%.
MCF10A rereplic: A quantitative high throughput screen for small molecules that induce DNA re-replication in MCF 10a normal breast cells | AID 624296, 2012 | Potency, µM (top dose mostly 46.1 µM), without a hit: at the highest dose activity, positive = re-replication, hits mostly activators | hit rate 2.9% among 350,000 | MCF 10A DNA re-replication, Hoechst nuclear intensity, 48 h; further: % of control where 0% means no effect; nearly all actives have a fitted effect of over 50% in size
RORgamma inh: qHTS for inhibitors of ROR gamma transcriptional activity | hit rate 5.4% among 310,000 | Nuclear receptor ROR-gamma (Mus musculus), P51450 | Drosophila S2 Gal4-RORgamma UAS-luciferase reporter, 20 h | Potency, µM (highest dose often 53.6 µM), for inactives: at the top dose activity change, negative = inhibition, hits mostly inhibitors; further: on the % scale 0 is the no-effect control and ±100 the full control effect; nearly all actives have a fitted effect of over 60% in size
Target sequence (P51450 whole entry, looked up, the tested form may be a part): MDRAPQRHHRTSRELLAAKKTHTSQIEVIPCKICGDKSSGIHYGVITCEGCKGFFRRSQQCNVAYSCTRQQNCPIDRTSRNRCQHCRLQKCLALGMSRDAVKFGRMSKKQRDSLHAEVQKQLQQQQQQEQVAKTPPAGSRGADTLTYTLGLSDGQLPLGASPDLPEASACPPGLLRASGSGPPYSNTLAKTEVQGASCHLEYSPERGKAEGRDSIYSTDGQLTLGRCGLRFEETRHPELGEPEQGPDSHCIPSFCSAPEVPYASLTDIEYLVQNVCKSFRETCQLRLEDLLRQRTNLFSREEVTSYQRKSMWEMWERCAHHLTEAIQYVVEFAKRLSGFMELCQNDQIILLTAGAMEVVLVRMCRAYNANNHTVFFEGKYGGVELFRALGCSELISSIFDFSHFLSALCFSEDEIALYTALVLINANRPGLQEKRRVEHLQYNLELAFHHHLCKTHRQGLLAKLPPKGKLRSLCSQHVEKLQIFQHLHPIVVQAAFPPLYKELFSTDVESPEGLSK
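Read-out: Photinus luciferase luminescence; inhibitors lower reporter signal. Insect Schneider cells with Gal4-ROR gamma fusion under metallothionein promoter, UAS reporter; 700 uM final copper sulfate induction, 20 hr, ambient temperature.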
SW480 rerep: A quantitative high throughput screen for small molecules that induce DNA re-replication in SW480 colon adenocarcinoma cells | SW480 DNA re-replication, Hoechst DNA content imaging, 48 h | AID 624297, 2012 | hit rate 1.8% among 340,000 | Potency, µM (top dose mostly 46.1 µM), without a hit: at the highest dose re-replication activation, actives largely listed as activators; further: % of control where 0% means no effect; nearly all actives have a fitted effect of over 55% in size
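DNA re-replication was detected as more nuclei of elevated Hoechst intensity after 48 hr exposure to compound (23 nL pinned per well of 250 cells).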
KB-3-1 tox: qHTS assay for MDR1-selective chemotherapeutics: Primary screen using the parental adenocarcinoma cell KB-3-1. KB-3-1 viability, CellTiter-Glo ATP luminescence, 72 h. Potency, µM (highest dose often 46.1 µM), hits mostly cytotoxic. hit rate 1.4% among 400,000. AID 1347075, 2019; further: on the % scale 0 is the no-effect control and ±100 the full control effect; nearly all actives have a fitted effect of over 60% in size
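Viability of parental KB-3-1 cells, measured by CellTiter-Glo luminescence, followed a 72 h incubation at 37 °C with pinned compounds in phenol-red-free DMEM containing 10% FBS.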
KB-V1 MDR tox: qHTS assay for MDR1-selective chemotherapeutics: Primary screen using the drug-selected MDR subline cells KB-V1; Potency, µM (titrated, usually from 46.1 µM), hits mostly cytotoxic; hit rate 3.4% among 400,000; KB-V1 MDR cells viability, CellTiter-Glo, 72 h; further: on the % scale 0 is the no-effect control and ±100 the full control effect; nearly all actives have a fitted effect of over 60% in size
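Drug-selected KB-V1 cells, grown in DMEM lacking phenol red with 10% FBS, receive compound titrations; after three days at 37 degrees C, surviving cell ATP is quantified by CellTiter-Glo luminescence and responses normalized and curve-fitted.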
Gal4-VP16 FLuc: VP16 counterscreen qHTS for inhibitors of ROR gamma transcriptional activity; Drosophila S2 Gal4-VP16 UAS-luciferase, luminescence, 20 h; Potency, µM (doses to about 53.6 µM), for the others: at the highest dose activity, negative = inhibition, most hits filed as inhibitors; hit rate 3.5% among 310,000;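 further: Gal4-VP16 expression switched on by copper sulfate through the metallothionein promoter; on the % scale 0 is the no-effect control and ±100 the full control effect; nearly all actives have a fitted effect of over 50% in size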
Numbers without * were called inactive; i = inactive; ? = inconclusive; / = no result given; [ ] = another dose, or the depositor's remark. The call rests on the fitted dose curve; in most records, active means well fitted curve in the direction sought with a large enough effect; inconclusive means small, poorly fitted or top-dose-only effect, or another doubt; inactive means no such curve, though single readings can be large; an effect the other way counts as inactive or inconclusive. Potency means the concentration at half of the fitted maximal effect.

SMILES	MCF10A rereplic	RORgamma inh	SW480 rerep	KB-3-1 tox	KB-V1 MDR tox	Gal4-VP16 FLuc
CCSc1nc2ccccc2n1CC(N)=O	0.1%	-34.0%	-5.9%	i	i	-14.7%
CC(OC(=O)C1CC(=O)N(Cc2ccco2)C1)C(=O)Nc1cccc(C#N)c1 (stereo not given)	-2.2%	/	5.8µM*	i	i	/
CC(C)Oc1ccc(F)cc1-c1cc(C(=O)NCc2ccc(F)cc2)[nH]n1	/	/	/	i	i	/
CCOCCCn1c(=S)[nH]c2cc3c(cc2c1=O)OCO3	11.9%	2.51µM*	-4.5%	i	?	2.51µM*
NS(=O)(=O)c1ccc(CCNC(=O)C2CCN(S(=O)(=O)c3ccccc3)CC2)cc1	-3.6%	32.3%	-12.8%	i	i	1.9%
Cc1cc(C)nc(N2CCC(C(=O)NCc3cccs3)CC2)n1	-2.5%	10.0%	-1.4%	i	13µM*	-3.9%
Cc1ccccc1Nc1c(-c2ccco2)nc2c(C)cccn12	/	/	/	i	i	/
CC1=CN2C(=N)/C(=C/c3ccc(Sc4ccc(C)cc4)o3)C(=O)N=C2S1	?	2.24µM*	?	i	i	3.98µM*
O=[N+]([O-])c1ccccc1/C=N\N1CCN(c2ccccc2)CC1	14.3%	30.4%	1.3%	i	i	-1.4%
Cc1ccc(S(=O)(=O)Oc2cccc(/C=N/n3cnnc3)c2)cc1	?	1.7%	?	?	18.4µM*	?
O=C1c2ccccc2C(=O)c2c1ccc1c(=O)n(C3CCCCC3)[nH]c21	?	7.94µM*	?	?	10.3µM*	-29.8%
O=C(C1CCCCC1)N1CCC(c2nc3ccccc3[nH]2)CC1	-1.9%	36.4%	-0.6%	i	i	-3.2%
COC(=O)Cn1c(=O)c2c(nc3n2CCCN3Cc2ccccc2)n(C)c1=O	-2.5%	4.9%	-6.2%	i	i	25.0%
CCc1nc(SCC(=O)Nc2ccccc2C)n[nH]1	-1.8%	11.9%	?	i	i	7.8%
CCn1c(CCNC(=O)c2ccc(OC)cc2)nnc1SCc1ccc(Cl)c(Cl)c1	22.9%	13.8%	-134.3%	?	4.61µM*	?
COc1ccc(-c2cc(C(=O)OCC(=O)N3CCCCC3)c3ccccc3n2)cc1OC	?	/	4.1%	i	3.66µM*	/
O=C(N/N=C/c1ccc[nH]1)c1ccc([N+](=O)[O-])cc1	-2.3%	3.98µM*	-9.8%	i	i	5.62µM*
O=C(Nc1ccccc1F)c1cnccn1	-11.7%	8.6%	-7.5%	i	i	9.9%
Cc1ncc(COC(=O)C(C)C)c2cc(C(=O)Nc3ccccc3C(F)(F)F)c(=O)oc12	/	/	/	i	i	/
COc1cc2cc(CN(CCc3cccc(C)c3)C(=S)NCCCN3CCOCC3)c(=O)[nH]c2cc1OC	15.1%	7.08µM*	0.2%	i	i	?
CC(C)(C)C(=O)NCCCC(=O)O	-0.9%	2.4%	-2.9%	/	/	28.5%
CCC(=O)N1c2ccccc2CC1C(=O)NCc1cc(Br)ccc1OC (stereo not given)	/	/	/	i	i	/
CN1C(=O)/C(=C\c2ccccc2F)Sc2ccc(C(=O)NC3CCN(Cc4ccccc4)CC3)cc21	?	-7.1%	20.6µM*	?	i	?
CC(=O)C1=C(C)NC(SCC(=O)c2ccccc2)=C(C#N)C1CC(C)C (stereo not given)	?	11.2µM*	13.1%	i	i	?
Cc1cccc(Nc2c3c(nc4ncnn24)CCC3)c1	0.6%	?	-175.5%	i	i	-0.7%
SMILES	MCF10A rereplic	RORgamma inh	SW480 rerep	KB-3-1 tox	KB-V1 MDR tox	Gal4-VP16 FLuc
CC(=O)c1ccc(NC(=O)c2cc(C)nc3c2c(C)nn3-c2ccc(C)cc2)cc1	/	/	/	i	i	/
CC(C)c1ccc(/C=C/C(=O)NC2CCCCC2)cc1	?	?	-4.1%	i	i	-15.5%
COc1ncc2nc(-c3cn(C)c4ccccc34)c(=O)n(-c3ccccc3)c2n1	/	-8.7%	/	/	/	4.4%
Cc1ccc(NC(=S)NC(NC(=O)c2ccco2)C(Cl)(Cl)Cl)cc1 (stereo not given)	16.4µM*	11.2µM*	9.3%	i	i	7.08µM*
CCOc1cc(CN2CCN(C(=O)c3cccc4ccccc34)CC2)ccc1OC	-1.3%	31.9%	?	i	?	-15.0%
O=C(Nc1ccc(NC(=O)c2ccco2)nc1)c1ccco1	-8.5%	7.94µM*	0.2%	i	?	-22.1%[10 µM]
CCN(CC)c1ccc(/C=N/Nc2nc3ccccc3[nH]2)cc1	9.2µM*	3.16µM*	20.6µM*	i	i	3.98µM*
CCn1c(SCC(=O)N(C(C)C)C(C)C)nnc1-c1cc2ccccc2cc1O	2.9%	5.3%	-15.0%	?	3.66µM*	-11.4%
O=C(c1cccc(S(=O)(=O)N2CCOCC2)c1)N(Cc1ccc(F)cc1)Cc1ccco1	2.06µM*	42.7%	-9.4%	i	i	7.8%
COc1ccc(N2CCN(c3ncnc4scc(-c5ccc(C)cc5)c34)CC2)cc1	23.1µM*	-4.2%	?	?	?	5.0%
COc1ccc(-c2nnc(SCC(=O)Nc3ccc(C)cc3)n2C)cc1	-7.6%	-0.1%	1.8%	i	i	-9.9%
CCOc1ccc(OC(=O)c2cn(-c3ccc(C)cc3)c(=O)c3ccccc23)cc1	/	/	/	i	i	/
C(=C/c1nccc2c1[nH]c1ccccc12)/c1ccc2c(c1)OCO2	?	0.891µM*	20.6µM*	i	i	-24.1%
CSc1ccc(/C=C/C(=O)c2c(O)cc(C)oc2=O)cc1	?	?	18.4µM*	?	i	?
CCOc1cccc(N)c1	-6.2%	16.9%	-1.1%	i	i	-4.1%
COc1cccc(-c2cnc3c(NC(C)=O)cc(-c4ccc(C(=O)NC5CC5)cc4)cn23)c1	/	/	/	?	i	/
COc1ccc(S(=O)(=O)NC2CCc3ccccc32)cc1OC (stereo not given)	-3.6%	27.8%	-7.1%	i	i	-1.1%
C#CCOc1ccc(C2C(C(=O)OC)=C(C)NC3=C2C(=O)c2ccccc23)cc1OCC (stereo not given)	/	/	/	i	i	/
O=C1NC2c3ccccc3CC2O1 (stereo not given)	21.4%	-4.9%	-2.5%	?	?	1.9%
COc1cc(OC)c(/C=C/c2ccncn2)c(OC)c1	/	/	/	?	i	/
COc1cccc(C2=NN(C(C)=O)C(c3cn(-c4ccccc4)nc3-c3cccs3)C2)c1 (stereo not given)	/	/	/	i	i	/
CCCOc1cccc(-c2cc(C(=O)NNC(=S)NCC)c3ccccc3n2)c1	?	?	5.5%	?	i	?
